According to PubChem BioAssay (NCI):
Values joined by “and” are separate entries in the source; they are usually repeats but may differ in a detail not shown here. Equal values may be shown once. About 79,000 compounds went through this panel and 15% of them were active in at least one assay; those are over-represented in the sample as a whole. Some compounds were tested as several samples or in several runs, with calls that do not always agree. Active and inactive are the calls of the source. No stated cut-off is given here; in the data, active means growth inhibition above about 70%; inactive means the rest.

Key:
[1] = NCI Yeast Anticancer Drug Screen. Data for the rad50 strain (AID 155);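 further: 0% = growth of vehicle-only cultures of the same strain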; details: S. cerevisiae rad50 strain growth inhibition, stronger effect = higher value
Summary of the method: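 Relative growth inhibition (compound vs vehicle) was measured in yeast with a defined repair-gene alteration.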

[2] = NCI Yeast Anticancer Drug Screen. Data for the mec2-1 strain (AID 157); details: S. cerevisiae mec2-1 strain, stronger effect = higher value
Summary of the method: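 Test agents were screened against the mec2-1 yeast strain, with defined DNA repair or cell cycle alteration. Growth was scored as inhibition against vehicle-only controls.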

[3] = NCI Yeast Anticancer Drug Screen. Data for the sgs1 mgt1 strain (AID 161);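 further: 0% = growth of cultures given vehicle only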; details: S. cerevisiae sgs1 mgt1 strain, stronger effect = higher value
Summary of the method: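 Read-out: growth inhibition vs vehicle controls. Cells: mutant yeast strain deficient in DNA damage repair.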

[4] = NCI Yeast Anticancer Drug Screen. Data for the cln2 rad14 strain (AID 165);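 further: 0% = growth equal to vehicle treated cultures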; details: S. cerevisiae cln2 rad14 strain, stronger effect = higher value
Summary of the method: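 Growth of compound-exposed yeast (cln2 rad14 genotype) measured and expressed as inhibition relative to vehicle.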

[5] = NCI Yeast Anticancer Drug Screen. Data for the bub3 strain (AID 167); details: S. cerevisiae bub3 mutant strain, stronger effect = higher value
Summary of the method: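 Screening used yeast with an engineered genetic alteration affecting cell cycle control. Compound-exposed cultures were compared with vehicle cultures, and reduced growth was taken as inhibition.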

[6] = NCI Yeast Anticancer Drug Screen. Data for the mlh1 rad18 strain (AID 175); details: S. cerevisiae mlh1 rad18 strain growth inhibition, stronger effect = higher value
Summary of the method: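 In this whole-cell yeast screen, a strain with altered DNA damage repair is challenged with compound, and its growth is measured against matched vehicle-treated controls.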

[7] = at 5.0 µM (retest, dose inferred, filed as 0.5)
[8] = at 50.0 µM (retest, dose inferred, filed as 5.0)

Measured: growth inhibition

O=C(O)c1ccccc1C(=O)O
inactive: [1]; [7] -3% | [1]; [8] 8% | [1]; at 50.0 µM -29.7% and 15.6% | [2]; [7] -3% | [2]; [8] 4% | [2]; at 50.0 µM -14.8% and 5.1% | [3]; [7] 0% | [3]; [8] 7% | [3]; at 50.0 µM 4.95% and -23.6% | [4]; [7] 4% | [4]; [8] 7% | [4]; at 50.0 µM 21.1% and 54.1% | [5]; [7] 2% | [5]; [8] -6% | [5]; at 50.0 µM -7.45% and -11.4% | [6]; [7] -2% | [6]; [8] 7% | [6]; at 50.0 µM -5.8% and 7%

COc1ccc(/C=C/NC=O)cc1
inactive: [1]; [7] -2% | [1]; [8] -1% | [1]; at 50.0 µM -17.2% | [2]; [7] -3% | [2]; [8] 0% | [2]; at 50.0 µM 0.35% | [3]; [7] -2% | [3]; [8] -1% | [3]; at 50.0 µM -9.6% | [4]; [7] -2% | [4]; [8] 4% | [4]; at 50.0 µM -8.25% | [5]; [7] 1% | [5]; [8] 6% | [5]; at 50.0 µM 19.8% | [6]; [7] -3% | [6]; [8] -2% | [6]; at 50.0 µM 28.9%

Cc1ccccc1N=Nc1ccc(N=Nc2ccc(N)nc2N)c(C)c1
inactive: [1]; [7] 2% | [1]; [8] -23% | [1]; at 50.0 µM 31.2% | [2]; [7] -19% | [2]; [8] 17% | [2]; at 50.0 µM 62.1% | [3]; [7] -1% | [3]; [8] 11% | [3]; at 50.0 µM 10.1% | [4]; [7] -4% | [4]; [8] -27% | [4]; at 50.0 µM 15.3% | [5]; [7] -3% | [5]; [8] 9% | [6]; [7] -2% | [6]; [8] -29% | [6]; at 50.0 µM 28.9%
active: [5]; at 50.0 µM 82.2%

CC(C)(C)c1ccc(-c2c3ccccc3cc3ccccc23)cc1
inactive: [1]; [7] -1% | [1]; [8] -1% | [1]; at 50.0 µM -2.45% | [2]; [7] -1% | [2]; [8] -1% | [2]; at 50.0 µM -4.85% | [3]; [7] -5% | [3]; [8] -2% | [3]; at 50.0 µM 7.55% | [4]; [7] 2% | [4]; [8] -1% | [4]; at 50.0 µM 30.1% | [5]; [7] 1% | [5]; [8] 16% | [5]; at 50.0 µM 0.8% | [6]; [7] -1% | [6]; [8] 2% | [6]; at 50.0 µM -2.2%

CC(C)(S)C(N)C(=O)O (stereo not given)
inactive: [1]; [7] -14% | [1]; [8] 4% | [1]; at 50.0 µM -12.3% and -14.5% and 21.1% | [2]; [7] 1% | [2]; [8] -8% | [2]; at 50.0 µM -9.15% and 2.8% and -17.5% | [3]; [7] -2% | [3]; [8] -9% | [3]; at 50.0 µM -9.7% and -11.3% and 3% | [4]; [7] 4% | [4]; [8] -1% | [4]; at 50.0 µM -2.5% and 45.3% and 3.15% | [5]; [7] -9% | [5]; [8] -13% | [5]; at 50.0 µM -13.6% and -0.75% and 24.6% | [6]; [7] -3% | [6]; [8] -1% | [6]; at 50.0 µM 6.8% and 9.35% and 3.55%

O=c1[nH]c(SCc2c(Cl)c(Cl)c(Cl)c(Cl)c2Cl)nc(=S)[nH]1
inactive: [1]; [7] 1% | [1]; at 50.0 µM 54.1% | [2]; [7] 10% | [2]; [8] 44% | [2]; at 50.0 µM 38.8% | [3]; [7] 3% | [4]; [7] -36% | [4]; [8] 67% | [4]; at 50.0 µM 43.1% | [5]; [7] 14% | [5]; [8] 55% | [5]; at 50.0 µM 65.8% | [6]; [7] 2%
active: [1]; [8] 76% | [3]; [8] 95% | [3]; at 50.0 µM 92.8% | [6]; [8] 86% | [6]; at 50.0 µM 70.8%

COC1C(O)C(C)OC(OC2C(Oc3cccc4c(O)c5c(=O)oc6ccc(C)c7c(=O)oc(c34)c5c67)OC(C)C3O[C@H](c4ccccc4)OC32)C1O (stereo not given in full)
inactive: [4]; [7] 59%
active: [1]; [7] 82% | [1]; [8] 96% | [1]; at 50.0 µM 86.5% | [2]; [7] 70% | [2]; [8] 96% | [2]; at 50.0 µM 88.5% | [3]; [7] 73% | [3]; [8] 96% | [3]; at 50.0 µM 91% | [4]; [8] 96% | [4]; at 50.0 µM 88.3% | [5]; [7] 74% | [5]; [8] 95% | [5]; at 50.0 µM 89.6% | [6]; [7] 77% | [6]; [8] 93% | [6]; at 50.0 µM 77.3%

COc1cccc(NC(=S)C(C#N)C(=O)Nc2cccc(C(F)(F)F)c2)c1 (stereo not given)
inactive: [1]; [7] 66% | [3]; [7] 52% | [4]; [7] 52% | [4]; at 50.0 µM 43.1% | [5]; [7] 48%
active: [1]; [8] 95% | [1]; at 50.0 µM 78.2% | [2]; [7] 74% | [2]; [8] 97% | [2]; at 50.0 µM 84.9% | [3]; [8] 91% | [3]; at 50.0 µM 85.5% | [4]; [8] 88% | [5]; [8] 95% | [5]; at 50.0 µM 87% | [6]; [7] 88% | [6]; [8] 96% | [6]; at 50.0 µM 70.5%

CC(=O)[C@]1(O)Cc2c(O)c3c(c(O)c2[C@@H](OC2CC(N)C(O)C(C)O2)C1)C(=O)c1c(O)cccc1C3=O (stereo not given in full)
active: [1]; [7] 88% and 91% | [1]; [8] 97% and 96% | [1]; at 50.0 µM 91.1% and 86.5% | [2]; [7] 81% and 80% | [2]; [8] 98% and 97% | [2]; at 50.0 µM 92.5% and 89% | [3]; [7] 73% and 92% | [3]; [8] 96% and 98% | [3]; at 50.0 µM 92.4% and 88.3% | [4]; [8] 97% and 95% | [4]; at 50.0 µM 88.7% and 89.2% | [5]; [7] 77% and 86% | [5]; [8] 97% and 98% | [5]; at 50.0 µM 90.8% and 89% | [6]; [7] 90% and 87% | [6]; [8] 97% and 95% | [6]; at 50.0 µM 90.2% and 92%
inactive: [4]; [7] 57% and 66%

CCOC(=O)C1=C(C(=O)c2ccc(C)cc2)C(c2cccc([N+](=O)[O-])c2)C(C(=O)c2ccc(C)cc2)=C(C(=O)OCC)N1
active: [2]; at 50.0 µM 78% | [5]; at 50.0 µM 76.2% | [6]; at 50.0 µM 78.9%
inactive: [1]; [7] 4% | [1]; [8] 55% | [1]; at 50.0 µM 60.6% | [2]; [7] 3% | [2]; [8] 69% | [3]; [7] 8% | [3]; [8] 47% | [3]; at 50.0 µM 61.1% | [4]; [7] -3% | [4]; [8] 2% | [4]; at 50.0 µM 19.3% | [5]; [7] 2% | [5]; [8] 61% | [6]; [7] 0% | [6]; [8] -17%

O=C1OC(c2cccnc2)OC(c2ccccc2)=C1C(=O)c1ccccc1 (stereo not given)
active: [1]; [8] 99% | [1]; at 50.0 µM 99.4% | [2]; [8] 99% | [2]; at 50.0 µM 99.5% | [3]; [8] 98% | [3]; at 50.0 µM 99.5% | [4]; [8] 99% | [4]; at 50.0 µM 98.7% | [5]; [8] 99% | [5]; at 50.0 µM 98.8% | [6]; [8] 99% | [6]; at 50.0 µM 99.2%
inactive: [1]; [7] 5% | [2]; [7] 23% | [3]; [7] 4% | [4]; [7] 12% | [5]; [7] -4% | [6]; [7] 33%

COc1c(O)cc2oc3cc(O)c(CC=C(C)C)c(O)c3c(=O)c2c1CC=C(C)C
inactive: [4]; [7] 51% and 42%
active: [1]; [7] 98% | [1]; [8] 89% | [1]; at 50.0 µM 86.8% and 87.2% | [2]; [7] 99% | [2]; [8] 91% and 93% | [2]; at 50.0 µM 89.2% and 90% | [3]; [7] 99% | [3]; [8] 89% | [3]; at 50.0 µM 90.3% and 89.4% | [4]; [8] 83% and 86% | [4]; at 50.0 µM 85.2% and 86.2% | [5]; [7] 98% | [5]; [8] 87% and 86% | [5]; at 50.0 µM 86.1% and 87% | [6]; [7] 99% and 98% | [6]; [8] 81% and 87% | [6]; at 50.0 µM 87.2%

CC1=CC(=Nc2ccc(N(C)C)cc2)C=CC1=O
-4.05% (inactive) and 78.8% (active): [1]; at 50.0 µM
inactive: [1]; [7] 1% | [1]; [8] 7% | [2]; [7] -5% | [2]; [8] 2% | [2]; at 50.0 µM 10.2% and 46.4% | [3]; [7] 1% | [3]; [8] 7% | [4]; [7] -3% | [4]; [8] -6% | [4]; at 50.0 µM -4.55% and 33.5% | [5]; [7] -1% | [5]; [8] -9% | [5]; at 50.0 µM -7% and 21.4% | [6]; [7] -3% | [6]; [8] 9% | [6]; at 50.0 µM 16.4% and 66.2%
21.9% (inactive) and 84.1% (active): [3]; at 50.0 µM

COc1ccc(/C=C2\CCCC(CN(C)C)C2=O)cc1 (stereo not given)
active: [2]; at 50.0 µM 78.8% | [3]; at 50.0 µM 86.2% | [5]; at 50.0 µM 81.8% | [6]; at 50.0 µM 84.7%
inactive: [1]; [7] -1% | [1]; [8] 8% | [1]; at 50.0 µM 65.4% | [2]; [7] -20% | [2]; [8] 13% | [3]; [7] -31% | [3]; [8] -3% | [4]; [7] -32% | [4]; [8] 9% | [4]; at 50.0 µM 57.4% | [5]; [7] -48% | [5]; [8] 23% | [6]; [7] -22% | [6]; [8] 5%

C=CC(=O)O
inactive: [1]; [7] -2% | [1]; [8] -1% | [1]; at 50.0 µM 9.85% and 32.4% | [2]; [7] -1% | [2]; [8] 0% | [2]; at 50.0 µM 21.9% and -20.6% | [3]; [7] -1% | [3]; [8] 2% | [3]; at 50.0 µM -3.35% and 18.4% | [4]; [7] 0% | [4]; [8] 1% | [4]; at 50.0 µM 20.8% and 9.55% | [5]; [7] 1% | [5]; [8] 3% | [5]; at 50.0 µM 47% and 30.1% | [6]; [7] 1% | [6]; [8] -1% | [6]; at 50.0 µM 47.5% and 39%
